Results taken from PubChem BioAssay AID1159580 (chemical genetic matrix, 2015).
Out of some 5,500 compounds screened, about 2,000 (36%) were called active. About 18% were inconclusive and are not listed. No stated cut-off is given here; in the data, active means normalized growth mostly below about 0.91 (no sharp cut-off); inconclusive means no clear call, values can overlap the other calls; inactive means mostly above about 0.92. The list shows a part of the results.

Experiment: chemical genetic growth profiling, strain panel (AID 1159580);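 further: tested at 20 µM; growth read once vehicle control cultures reached saturation at 30 °C; 1 = growth at the plate median or of vehicle wells; lower values mean less growth of the strain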
Settings: growth OD

Measured: normalized growth

C#C[C@]1(O)CCC2C3CCC4=CC(=O)CC[C@@H]4C3CC[C@@]21C (some centres undefined)
inactive: S. cerevisiae deletion strains, locus YJR066W, strain TOR1, hits give low values 0.909 | S. cerevisiae deletion strains, locus YKL009W, strain mrt4, hits give low values 0.954 | S. cerevisiae deletion strains, locus YKL068W, hits give low values 0.989 | S. cerevisiae deletion strains, locus YKL085W, strain MDH1 (second series), hits give low values 0.986 | S. cerevisiae deletion strains, locus YKL085W, strain MDH1, hits give low values 0.986 | S. cerevisiae deletion strains, locus YKL160W, strain elf1, hits give low values 1.01 | S. cerevisiae deletion strains, locus YKL190W, strain CNB1, hits give low values 0.977 | S. cerevisiae deletion strains, locus YKR001C, strain vps1, hits give low values 0.946 | S. cerevisiae deletion strains, locus YKR026C, strain gcn3, hits give low values 0.979 | S. cerevisiae deletion strains, locus YKR091W, strain srl3, hits give low values 0.982 | S. cerevisiae deletion strains, locus YLL001W, strain dnm1, hits give low values 0.972 | S. cerevisiae deletion strains, locus YLL026W, hits give low values 0.994 | S. cerevisiae deletion strains, locus YLL041C, strain sdh2, hits give low values 0.974 | S. cerevisiae deletion strains, locus YLR027C, strain aat2, hits give low values 0.983 | S. cerevisiae deletion strains, locus YLR039C, strain RIC1, hits give low values 0.862 | S. cerevisiae deletion strains, locus YLR058C, strain SHM2, hits give low values 0.989 | S. cerevisiae deletion strains, locus YLR102C, strain apc9, hits give low values 0.978 | S. cerevisiae deletion strains, locus YLR113W, strain HOG1, hits give low values 0.958 | S. cerevisiae deletion strains, locus YLR221C, strain rsa3, hits give low values 0.991 | S. cerevisiae deletion strains, locus YLR258W, strain gsy2, hits give low values 0.993 | S. cerevisiae deletion strains, locus YLR262C, strain YPT6 (second series), hits give low values 0.916 | S. cerevisiae deletion strains, locus YLR262C, strain YPT6, hits give low values 0.818 | S. cerevisiae deletion strains, locus YLR268W, strain sec22, hits give low values 0.94 | S. cerevisiae deletion strains, locus YLR320W, strain mms22, hits give low values 0.98 | S. cerevisiae deletion strains, locus YLR330W, strain CHS5, hits give low values 0.995 | S. cerevisiae deletion strains, locus YLR342W, strain FKS1 (second series), hits give low values 0.923 | S. cerevisiae deletion strains, locus YLR342W, strain FKS1, hits give low values 0.976 | S. cerevisiae deletion strains, locus YLR357W, strain rsc2, hits give low values 0.988 | S. cerevisiae deletion strains, locus YLR370C, strain arc18, hits give low values 0.969 | S. cerevisiae deletion strains, locus YLR371W, strain rom2, hits give low values 0.983 | S. cerevisiae deletion strains, locus YLR384C, strain iki3, hits give low values 0.982 | S. cerevisiae deletion strains, locus YLR418C, strain cdc73, hits give low values 0.915 | S. cerevisiae deletion strains, locus YML016C, strain PPZ1, hits give low values 0.991 | S. cerevisiae deletion strains, locus YML032C, strain rad52, hits give low values 0.978 | S. cerevisiae deletion strains, locus YML120C, strain ndi1, hits give low values 0.977 | S. cerevisiae deletion strains, locus YML124C, strain tub3, hits give low values 0.98 | S. cerevisiae deletion strains, locus YMR058W, strain fet3, hits give low values 0.965 | S. cerevisiae deletion strains, locus YMR078C, strain ctf18, hits give low values 0.964 | S. cerevisiae deletion strains, locus YMR125W, strain sto1, hits give low values 0.995 | S. cerevisiae deletion strains, locus YMR129W, hits give low values 0.974 | S. cerevisiae deletion strains, locus YMR205C, strain PFK2, hits give low values 0.985 | S. cerevisiae deletion strains, locus YMR223W, strain ubp8, hits give low values 0.971 | S. cerevisiae deletion strains, locus YMR231W, strain pep5, hits give low values 0.981 | S. cerevisiae deletion strains, locus YMR307W, strain GAS1, hits give low values 0.874 | S. cerevisiae deletion strains, locus YNL067W, strain RPL9B, hits give low values 0.969 | S. cerevisiae deletion strains, locus YNL071W, strain lat1, hits give low values 0.964 | S. cerevisiae deletion strains, locus YNL128W, strain TEP1, hits give low values 0.992 | S. cerevisiae deletion strains, locus YNL183C, strain NPR1, hits give low values 0.924 | S. cerevisiae deletion strains, locus YNL209W, strain ssb2, hits give low values 0.997 | S. cerevisiae deletion strains, locus YNL233W, strain BNI4, hits give low values 0.996 | S. cerevisiae deletion strains, locus YNL248C, strain rpa49, hits give low values 0.985 | S. cerevisiae deletion strains, locus YNL250W, strain rad50, hits give low values 0.981 | S. cerevisiae deletion strains, locus YNL271C, strain bni1, hits give low values 0.964 | S. cerevisiae deletion strains, locus YNL298W, strain CLA4, hits give low values 0.976 | S. cerevisiae deletion strains, locus YNL322C, strain KRE1 (second series), hits give low values 0.98 | S. cerevisiae deletion strains, locus YNR049C, strain mso1, hits give low values 0.984 | S. cerevisiae deletion strains, locus YNR052C, strain pop2, hits give low values 0.97 | S. cerevisiae deletion strains, locus YOL006C, strain TOP1, hits give low values 0.919 | S. cerevisiae deletion strains, locus YOL012C, strain htz1 1.68 | S. cerevisiae deletion strains, locus YOL147C, strain pex11, hits give low values 0.983 | S. cerevisiae deletion strains, locus YOR001W, strain rrp6, hits give low values 0.943 | S. cerevisiae deletion strains, locus YOR061W, strain CKA2, hits give low values 0.985 | S. cerevisiae deletion strains, locus YOR069W, strain VPS5, hits give low values 0.988 | S. cerevisiae deletion strains, locus YOR070C, strain gyp1, hits give low values 0.986 | S. cerevisiae deletion strains, locus YOR080W, strain dia2, hits give low values 0.994 | S. cerevisiae deletion strains, locus YOR083W, strain WHI5, hits give low values 1.03 | S. cerevisiae deletion strains, locus YOR106W, strain vam3, hits give low values 0.999 | S. cerevisiae deletion strains, locus YOR136W, strain idh2, hits give low values 0.997 | S. cerevisiae deletion strains, locus YOR144C, strain elg1, hits give low values 0.98 | S. cerevisiae deletion strains, locus YOR231W, strain MKK1, hits give low values 0.984 | S. cerevisiae deletion strains, locus YOR265W, strain rbl2, hits give low values 0.983 | S. cerevisiae deletion strains, locus YOR270C, strain vph1, hits give low values 0.901 | S. cerevisiae deletion strains, locus YOR290C, strain snf2, hits give low values 0.981 | S. cerevisiae deletion strains, locus YOR316C, strain cot1, hits give low values 0.978 | S. cerevisiae deletion strains, locus YPL051W, strain arl3, hits give low values 0.986 | S. cerevisiae deletion strains, locus YPL055C, strain LGE1, hits give low values 0.997 | S. cerevisiae deletion strains, locus YPL078C, strain atp4, hits give low values 0.974 | S. cerevisiae deletion strains, locus YPL106C, strain sse1, hits give low values 1.06 | S. cerevisiae deletion strains, locus YPL240C, strain hsp82, hits give low values 0.991 | S. cerevisiae deletion strains, locus YPL241C, strain CIN2, hits give low values 0.996 | S. cerevisiae deletion strains, locus YPL256C, strain CLN2, hits give low values 0.942 | S. cerevisiae deletion strains, locus YPR119W, strain clb2, hits give low values 0.982 | S. cerevisiae deletion strains, locus YPR141C, strain kar3, hits give low values 0.982 | S. cerevisiae deletion strains, locus YPR163C, strain tif3, hits give low values 0.986 | S. cerevisiae deletion strains, locus YPR167C, strain met16, hits give low values 0.977 | S. cerevisiae deletion strains, strain wtn01, hits give low values 0.962 | S. cerevisiae strains, strain wild type, hits give low values 0.986
active: S. cerevisiae deletion strains, locus YNL307C, strain MCK1, hits give low values 0.902 | S. cerevisiae deletion strains, locus YOR184W, strain ser1, hits give low values 0.848
